A selection: hits, their analogues and other compounds. The true share with any hit is near 7.4%.
ELG1 genotox – inducers of genotoxicity in HEK293T ELG1-luciferase cells; HEK293T ELG1-luciferase reporter, luminescence, 16 h; Potency, µM (top dose mostly 46 µM), inactives show at the highest dose activity change, positive = activation, actives largely listed as activators; 330,000 compounds, 1.3% hits; further: % of control where 0% means no effect; nearly all actives have a fitted effect of over 60% in size
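Genotoxic stress is detected as increased luminescence from luciferase-tagged ELG1 in HEK293T cells, measured with ONE-Glo after a 16 hr treatment at 37 °C.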
SMN2 splice up – increases expression of the SMN2 splice variant; HEK293 SMN2-luciferase splicing reporter, luminescence, 30-36 h; Potency, µM (titrated, usually from 46.1 µM), inactives show at the top dose activity change, positive = activation, hits mostly activators; 210,000 compounds, 2.8% hits; AID 1458; further: % of control where 0% means no effect; nearly all actives have a fitted effect of over 55% in size
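HEK293 cells carry an SMN2 […]–luciferase reporter in which exon 7 inclusion puts luciferase in frame. Cells were plated 10-12 h before compound addition, then incubated 30-36 h at 37C. ONE-Glo luminescence was read; sodium butyrate at 4.5 mM final served as control.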
FLuc modulator – counter-screen for miR-21 project: firefly luciferase inhibitors or activators; P08659; 360,000 compounds, 6.9% hits; purified FLuc, Km substrates, luminescence inhibition; Potency, µM (doses to about 57.5 µM), inactives show at the top dose activity change, negative = inhibition, usual class: inhibitors;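 further: plate controls were vehicle for no effect and reference inhibitor for full effect; nearly all actives have a fitted effect of over 55% in size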
Target sequence (P08659 whole entry, looked up): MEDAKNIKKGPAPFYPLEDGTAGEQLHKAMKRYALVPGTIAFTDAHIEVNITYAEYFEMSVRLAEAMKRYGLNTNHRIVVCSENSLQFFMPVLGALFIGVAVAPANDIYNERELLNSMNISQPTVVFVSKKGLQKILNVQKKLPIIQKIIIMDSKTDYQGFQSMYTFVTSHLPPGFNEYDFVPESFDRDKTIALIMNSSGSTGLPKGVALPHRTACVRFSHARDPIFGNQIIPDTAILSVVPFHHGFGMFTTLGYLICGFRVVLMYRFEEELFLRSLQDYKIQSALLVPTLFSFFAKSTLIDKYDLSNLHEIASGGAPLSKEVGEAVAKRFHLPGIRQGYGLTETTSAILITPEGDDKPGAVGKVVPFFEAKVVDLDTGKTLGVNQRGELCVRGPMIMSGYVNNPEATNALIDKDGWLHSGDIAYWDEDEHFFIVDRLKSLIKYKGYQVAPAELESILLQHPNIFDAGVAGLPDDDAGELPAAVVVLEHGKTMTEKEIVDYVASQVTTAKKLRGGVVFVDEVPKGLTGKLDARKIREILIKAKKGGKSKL
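Purified P. pyralis luciferase (10nM final) with 10uM D-luciferin and 10uM ATP (Km levels) in 50mM Tris acetate pH 7.5, 10mM Mg acetate, 0.01% Tween-20, 0.05% BSA; qHTS 6-point titration, ~60 µM downward; luminescence read.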
NPC1 prom act – NPC1 promoter activation; Huh7 NPC1 promoter luciferase reporter, 24 h; Potency, µM (highest dose often 9.22 µM), for the others: at the top dose activation, hits mostly activators; 320,000 compounds, 2.4% hits; further: % of control where 0% means no effect; nearly all actives have a fitted effect of over 60% in size
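Stably transfected Huh7 (NPC1 promoter→luciferase), 1500 cells/well in Opti-MEM + 10% FBS, 2 h settle, then compound 24 h at 37 °C. Luminescence after 10 min with Amplite reagent.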
Rab9 promoter act – activates the Rab9 promoter; Huh7 Rab9 promoter-luciferase reporter, luminescence, 24 h; Potency, µM (titrated, usually from 9.22 µM), without a hit: at the highest dose activation, negative = inhibition, hits mostly activators; 320,000 compounds, 2.8% hits; further: % of control where 0% means no effect; nearly all actives have a fitted effect of over 60% in size
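Quantitative HTS format; Huh7 Rab9-luciferase reporter cells (1500/well) receive compound 2 h post-plating, incubate 24 h at 37 °C, then get luciferase reagent for 10 min before luminescence reading.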
The depositor's hits bear a star; ? = inconclusive; nt = no result shown; [ ] = remark or other dose. The call rests on the fitted dose curve; in most records, active means well fitted curve in the direction sought with a large enough effect; inconclusive means small, poorly fitted or top-dose-only effect, or another doubt; inactive means no such curve, though single readings can be large; an effect the other way counts as inactive or inconclusive. Potency means the concentration at half of the fitted maximal effect.

SMILES	ELG1 genotox	SMN2 splice up	FLuc modulator	NPC1 prom act	Rab9 promoter act
O=C(CCn1c(=O)c2cccn2c2cccnc21)N1CCN(c2ccc(F)cc2)CC1	nt	nt	6.1%	nt	nt
Cc1c(C(=O)Nc2ccccc2Cl)sc2ncnc(N(C)C3CCCCC3)c12	nt	nt	2.1%	nt	nt
CCOC(=O)Cc1csc(NC(=O)CSc2nc(=O)[nH]c3c2CCC3)n1	0.7%	nt	4.9%	-3.7%	-2.6%
CCCn1cc(S(=O)(=O)c2ccc(OC)cc2)c(=O)c2cc(F)c(N3CCCCCC3)cc21	nt	nt	2.9%	nt	nt
C/C(N)=C(/C#N)C(=O)COC(=O)c1ccc(OCC2CCCO2)cc1 (stereo not given)	11.6%	nt	?	23.0%	9.2%
Cc1ccc(C(=O)Nc2cccc(C(=O)O)c2)cc1S(=O)(=O)N1CCCC1	nt	11.2µM*	0.0953µM*	nt	nt
CCOC(=O)Cc1csc(NC(=O)c2ccco2)n1	16.4µM*	7.94µM*	?	?	?
CCC(C)(C)NC(=O)CN(Cc1ccccc1)C(=O)CCC(=O)Nc1nccs1	-5.1%	nt	0.9%	-2.8%	0.4%
Nc1ccc(-c2nnn(Cc3ccccc3F)n2)cc1	?	nt	15.1µM*	?	?
CCOc1ccccc1NC(=O)CCc1c(C)nn(-c2ccc(N3CCCCC3)nn2)c1C	-5.5%	nt	10.7µM*	2.9%	21.0%
O=C(CNC(=O)c1ccc(Cl)cc1)OCc1cc(=O)n2nc(C3CCCCC3)sc2n1	nt	nt	-18.2%	nt	nt
CCOc1ccc(N2C(=O)c3[nH]nc(-c4ccc(OC)cc4)c3C2c2cccs2)cc1 (stereo not given)	nt	4.0%	-2.5%	nt	nt
O=C(CCC1CCCCC1)NC1CCCCC1	1.9%	nt	nt	nt	nt
CCOC(=O)CN(Cc1ccccc1)C(C(=O)NC1CCCCC1)c1ccccc1 (stereo not given)	nt	2.2%	-6.7%	nt	nt
Cc1cc(C)n2nc(C(=O)OCC(=O)c3ccc(F)cc3)nc2n1	7.8%	nt	?	5.5%	11.0%
CC(=O)c1ccc(NC(=O)C2CCC(CNS(=O)(=O)c3ccc4c(c3)CCCC(=O)N4)CC2)cc1 (stereo not given)	nt	nt	1.9%	nt	nt
COc1ccccc1C(=O)NNC(=S)NC(=O)c1sc2ccccc2c1Cl	2.2%	-1.3%[1.84 µM]	-12.8%	-7.6%	-6.6%
O=C(NNc1ccc([N+](=O)[O-])cc1)Nc1ccccc1	3.2%	nt	21.3µM*	3.0%	-0.5%
Cc1ccc(Nc2nc(-c3ccccc3)cs2)nc1	0.326µM*	nt	0.379µM*	0.447µM*	0.562µM*
Cc1ccsc1C1C(C#N)=C(N)N(N(C)C)C2=C1C(=O)CC(C)(C)C2 (stereo not given)	-6.9%	25.1µM*	-0.3%	-0.8%	-4.0%
O=[N+]([O-])c1cccc(N/N=C/c2cccc3ccccc23)c1	12.3%	?	19µM*	5.0%	12.3%
Cc1ccc(-c2nc3cccnc3s2)cc1NS(C)(=O)=O	?	nt	13.5µM*	?	?
CC(=O)NC(=S)Nc1ccc(NC(=O)COc2ccc(Cl)cc2Cl)cc1	-0.5%	-12.7%	-5.9%	7.9%	-6.8%
CCC1CCc2c(sc(NC(=O)c3cnccn3)c2C(N)=O)C1 (stereo not given)	15.0%	nt	2.39µM*	25.7%	25.3%
CCOc1cc2sc(N3CCC(C(=O)Nc4ccc(C)cc4)CC3)nc2cc1Br	nt	15.8µM*	-8.8%	nt	nt
SMILES	ELG1 genotox	SMN2 splice up	FLuc modulator	NPC1 prom act	Rab9 promoter act
COc1ccc(NC(=O)COC(=O)CCCOc2ccc(Cl)cc2Cl)cc1Cl	8.4%	8.1%	15.1µM*	-2.9%	1.8%
O=C(O/N=C1\CCS(=O)(=O)c2sccc21)c1ccc(F)cc1	0.0%	2.8%	?	-1.4%	-4.9%
O=C(O)Cc1sc(N/N=C\c2ccccc2)nc1-c1ccccc1	0.5%	16.1%	23.9µM*	6.5%	11.8%
Nc1[nH]c(N=NC(=O)c2ccccc2)c2ccccc12	?	2.82µM*	4.78µM*	1.78µM*	1.12µM*
O=C(CCc1ccccc1)NNC(=O)COc1ccc([N+](=O)[O-])cc1	3.5%	nt	-2.4%	1.5%	7.0%
COc1cc(/C=C2/SC(=S)N(CC3CCCO3)C2=O)ccc1O (stereo not given)	16.0%	4.3%	10.7µM*	-0.7%	-2.7%
Cc1ccccc1C(=O)Oc1ccc(-c2csnn2)cc1	?	nt	12µM*	-0.2%	-0.8%
N#C/C(=N\Nc1ccc(S(=O)(=O)N2CCCCCC2)cc1)C(N)=S	-16.8%	-23.0%	?	-1.6%	0.2%
CN(c1ccccc1)S(=O)(=O)c1ccc(Cl)c(C(=O)Nc2ccccc2N2CCOCC2)c1	-8.6%	nt	-1.1%	0.2%	-2.3%
CC(NC(=O)Cn1cccc1)c1ccccc1 (stereo not given)	0.2%	nt	1.2%	0.1%	-0.6%
COc1ccc(C(=O)/C=C\N2CCOCC2)cc1	?	nt	23.9µM*	13.6%	15.1%
O=C(NCC(O)c1ccccc1)c1ccc(Cl)c(S(=O)(=O)N2CCCCC2)c1 (stereo not given)	-9.3%	nt	1.4%	-12.6%	-12.0%
Cc1ccc2[nH]cc(C(c3ccccc3)c3cccs3)c2c1 (stereo not given)	nt	-8.8%	-8.6%	nt	nt
COc1ccc(C)cc1NC(=O)Nc1ccc(C(=O)N2CCCC2)cc1	18.3%	nt	13.5µM*	22.6%	29.5%
CCCCN1C(=O)c2[nH]nc(-c3ccccc3O)c2C1c1ccc(OCc2ccccc2)cc1 (stereo not given)	nt	-0.3%	-3.2%	nt	nt
COc1ccc(S(=O)(=O)N2CCc3ccccc32)cc1C(=O)NC1(C)CCS(=O)(=O)C1 (stereo not given)	1.3%	nt	0.7%	1.0%	1.0%
CCOc1ccccc1N1CSC2=C(C#N)C(c3c(OC)ccc4ccccc34)CC(=O)N2C1 (stereo not given)	-6.1%	5.0%	7.57µM*	1.4%	0.5%
N#Cc1ccc(C(=O)Nc2ccc3ccccc3c2)cc1	?	nt	1.35µM*	0.355µM*	0.447µM*
COc1ccc(C(=O)Nc2nc(-c3ccccc3)c(C(C)=O)s2)c(OC)c1	?	1.1%	0.849µM*	25.3%	?
CCC(=O)Nc1ccc2c(c1)ncn2CCc1ccccc1	9.8%	nt	-11.0%	3.4%	-3.8%[1.84 µM]
Cc1ccccc1-c1nnc(Cc2ccccc2)o1	?	11.2µM*	10.7µM*	3.98µM*	3.98µM*
COc1ccc(-c2cc(C(=O)Nc3cc(C)on3)no2)cc1	16.7%	23.2%	0.4%	19.2%	?
Cc1cc(N/N=C/c2ccccc2)nc(N2CCOCC2)n1	8.8%	nt	12µM*	5.5%	1.4%
Cc1ccnc(N2C(=O)c3ccccc3C2O)c1 (stereo not given)	1.84µM*	11.2µM*	6.01µM*	1µM*	?
O=C(Nc1ccc2c(c1)Cc1ccccc1-2)c1ccco1	3.26µM*	11.2µM*	2.13µM*	0.794µM*	0.398µM*
COc1ccc(/C=N/c2oc(C)c(C)c2C#N)c(OC)c1	1.6%	nt	1.4%	-1.5%	-2.1%
CC[n+]1c(/C=C/c2cc([N+](=O)[O-])ccc2O)ccc2ccccc21	0.4%	nt	-14.7%	-1.7%	-6.9%
Cc1ccc(Cn2ncc(Cl)c(Cl)c2=O)cc1	-16.1%	?	-0.3%	-13.6%	-6.7%
CCCn1c(SCC(=O)N2CCCC2=O)nc2ccccc2c1=O	-1.3%	nt	2.2%	0.1%	2.3%
